Screens: PubChem BioAssay, National Center for Advancing Translational Sciences (NCATS)
Most compounds without a hit are left out; they make up all but 19% or so of the library.
Marburg entry inh: qHTS for inhibitors of binding or entry into cells for Marburg Virus; Potency, µM (doses to about 37.8 µM), for inactives: top-dose activity change, negative = inhibition, hits mostly inhibitors; AID 540276, 2011; Marburg virus pseudotyped entry inhibition, cell reporter; 1.8% of 300,000 active; calls by dose curve; tested in HEK293 cells; further: potency means the concentration at half of the fitted maximal effect; on the % scale 0 is the no-effect control and ±100 the full control effect
Pf growth 96h: Primary qHTS for delayed death inhibitors of the malarial parasite plastid, 96 hour incubation. Potency, µM (series often up to 28.7 µM), for the others: top-dose activity change, negative = inhibition, most hits filed as inhibitors. P. falciparum luciferase reporter growth, 96 h. 6.9% of 320,000 active; further: potency means the concentration at half of the fitted maximal effect; on the % scale 0 is the no-effect control and ±100 the full control effect
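Luminescence readout: decreased luciferase signal marks inhibited growth of reporter-expressing P. falciparum in infected red cells (2% hematocrit, 0.05% parasitemia final), exposed to compound two generations (96 h, 37 C, 5% CO2).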
Shiga toxin inh: A qHTS for Small Molecule Inhibitors of Shiga Toxin. Vero cells, Shiga toxin protein synthesis inhibition reporter. inhibition, % at 38.7 µM. 9.2% of 290,000 active. AID 2315, 2010; in the data active means inhibition mostly above about 28%, no sharp cut-off; inactive means mostly below about 43%; further: 0% is about no effect
CHX counter: Cycloheximide Counterscreen for Small Molecule Inhibitors of Shiga Toxin | cell reporter, cycloheximide protein synthesis inhibition counterscreen | max response, % | 12% of 300,000 active | AID 2314, 2010; in the data active means max response mostly above about 13%, no sharp cut-off; inactive means mostly below about 14%; further: read at 38.3 µM for the half of the compounds with a filed dose; 0% is about no effect
LASV entry inh: qHTS for Inhibitors of binding or entry into cells for Lassa Virus | AID 540256, 2011 | Lassa virus pseudotype entry inhibition, cell reporter | 1.2% of 300,000 active | Potency, µM (series often up to 37.9 µM), inactives show at the highest dose activity change, negative = inhibition, hits mostly inhibitors; calls by dose curve; tested in HEK293 cells; further: potency means the concentration at half of the fitted maximal effect; on the % scale 0 is the no-effect control and ±100 the full control effect; nearly all actives have a fitted effect of over 50% in size
Pf growth 48h: Primary qHTS for delayed death inhibitors of the malarial parasite plastid, 48 hour incubation; P. falciparum luciferase growth in erythrocytes, 48 h; 5.9% of 310,000 active; AID 504832, 2011; Potency, µM (highest dose often 28.7 µM), without a hit: at the highest dose activity change, negative = inhibition, usual class: inhibitors; further: potency means the concentration at half of the fitted maximal effect; on the % scale 0 is the no-effect control and ±100 the full control effect
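Here the parasites carry a stable luciferase gene and grow inside erythrocytes in Albumax-based RPMI medium with compound for one erythrocytic cycle. Activity is scored as loss of luminescent signal.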
The depositor's hits bear a star; i = inactive; ? = inconclusive; · = no result given; + = active, no number; [ ] = remark or other dose. Unless noted, the call rests on the fitted dose curve; in most records, active means well fitted inhibition curve with a large enough effect; inconclusive means small, poorly fitted or top-dose-only effect, or another doubt; inactive means no such curve, though single readings can be large or run the other way.

SMILES	Marburg entry inh	Pf growth 96h	Shiga toxin inh	CHX counter	LASV entry inh	Pf growth 48h
O=C(O)c1cc(N/N=C/c2ccc(-c3ccccc3)cc2)ccc1Cl	·	-22%	132*	100*	·	299%
N#Cc1ccccc1OCC(=O)OCC(=O)c1c[nH]c2ccccc12	·	-21%	·	·	·	-13%
Cc1nn(-c2ccccc2)c2c1C(c1ccccc1)C(C#N)=C(N)O2 (configuration not stated)	-14%	·	-2	-1	-3%	-12%
O=C(Nc1ccccc1F)N(CCCN1CCOCC1)Cc1cc2cc3c(cc2[nH]c1=O)OCCO3	?	32%	82	-4	7%	?
COc1ccc(/C=C2/C(=O)N(Cc3ccccc3)N=C2C)cc1	-2%	14%	-4	2	9%	-4%
CCOC(=O)C1=C2c3ccc4ccccc4c3CC(C)(C)N2C(=O)C1=O	14%	?	14	4	2%	?
Cc1ccccc1NC(=O)C1CCC(CNS(=O)(=O)c2ccc3c(c2)C(C)(C)C(=O)N3C)CC1 (configuration not stated)	·	·	·	·	0%[46.1 µM]	·
O=C1CC2(CCCC2)CC(=O)N1c1ccccc1	2%[46.1 µM]	12µM*	2	6	25%[46.1 µM]	?
Cc1cccc(-n2c(C)cc(C(=S)N3CCOCC3)c2C)c1C	-18%	47%	-5	-4	?	-24%
CC1CCCN(c2nc3c(c(=O)[nH]c(=O)n3C)n2Cc2ccccc2Cl)C1 (configuration not stated)	·	-25%	-3	-1	·	?
O=C(NC1CCCc2ccccc21)c1ccc(F)cc1F (configuration not stated)	?	18%	-9	-3	-3%	13%
O=C(c1cc(-c2ccc(Br)cc2)on1)N1CCCC1	-1%[46.1 µM]	25%	118*	33*	?	203%
Cc1cccc(COc2coc(CN3CCN(C(=O)c4ccco4)CC3)cc2=O)c1	4%	12µM*	·	·	0%	?
CCC(Oc1ccccc1)C(=O)Nc1ccc(-c2nnc(-c3ccco3)o2)cc1 (configuration not stated)	1%	-23%	89*	36*	?	-90%
O=C1c2cccc3c(O)ccc(c23)C(=O)N1c1ccc(Cl)cc1	16%[46.1 µM]	14%	+	105*	?	·
Cc1ccc(C)c(CSC2=NN3CCCC(=O)N=C3S2)c1	8%[46.1 µM]	-23%	14	2	1%[46.1 µM]	-22%
O=C(NC(=S)NCCCN1CCOCC1)c1ccc(Br)cc1	-2%[46.1 µM]	-6%	25	21*	·	0%
CCCCCOCC1CC(C/C(C)=N/NC(N)=S)C(=O)O1 (configuration not stated)	?	25%	14	-3	?	11%
CCC(C(=O)NCc1ccco1)N(C(=O)CNS(=O)(=O)c1ccccc1)c1ccc(OC)cc1 (configuration not stated)	0%	?	7	4	-8%	·
Cc1ccc(-c2nc3ncccn3c2Nc2ccc3c(c2)OCO3)o1	?	?	11	20*	-24%	-18%
COC(=O)c1scc(-c2ccc(C)cc2)c1S(=O)(=O)N1CCN(c2cccc(Cl)c2)CC1	·	·	·	·	0%[46.1 µM]	·
Cn1cc(CC(=O)N2CCN(c3ccc(Cl)cc3)CC2)c2ccccc21	?	12µM*	-10	-2	?	-9%
CC(C)CNc1nc2c(c(=O)n(C)c(=O)n2C)n1Cc1cccc(Br)c1	4%	19%	14	-2	-18%	12µM*
CC12CCC(C(=O)Nc3nc4ccc(Br)cc4s3)(OC1=O)C2(C)C (configuration not stated)	·	?	94*	33*	·	22%
Cc1nn(CC(=O)NCCc2cccs2)c(=O)c2nn(-c3ccccc3)c(C)c12	·	?	19*	22*	·	-8%
SMILES	Marburg entry inh	Pf growth 96h	Shiga toxin inh	CHX counter	LASV entry inh	Pf growth 48h
O=C1C=CC(=O)N1c1ccc2ccccc2c1	-7%[46.1 µM]	·	·	·	-13%[46.1 µM]	·
N/C(=N\OC(=O)c1ccccc1)c1ccncc1	15%[46.1 µM]	?	87*	46*	0%[46.1 µM]	75%
COc1ccc(-c2noc(N3CCC(C(=O)Nc4ccc(OC)cc4OC)CC3)n2)cc1	·	18%	-1	-2	·	-14%
CC(C)(C)c1ccc(C(=O)N/C(N)=N/c2nc3ccccc3o2)cc1	-23%	9%	-5	-3	?	·
CN(C(=O)c1ccc(NC(=O)Cc2ccc(NC(=O)C3CCN(C(=O)C4CCCC4)CC3)cc2)cc1)C1CC1	-4%	2.1µM*	·	·	·	?
CC1=NN(c2cccc(F)c2)C(=O)/C1=C/c1ccc(N(C)C)cc1	?	?	-11	2	15%	-11%
Cc1cccc(N2C(=O)NC(=O)/C(=C/c3ccc([N+](=O)[O-])o3)C2=O)c1	3%	40%	14	3	7%	19%
O=C(Nc1cccc(Cl)c1)N1CCC(CO)(CCOc2ccccc2)CC1	·	13µM*	-4	2	·	-6%
COC(=O)c1oc2ccccc2c1NC(=O)c1ccccc1O	-9%[14.2 µM]	54%	3	7	5%	10µM*
CCOc1ccc(NC(=O)N2CCN(Cc3ccc4c(c3)OCO4)CC2)cc1	0%	18%	-8	-3	-8%	-26%
CC(C)CC(=O)NC(NC(=S)Nc1cccc2cccnc12)C(Cl)(Cl)Cl (configuration not stated)	14µM*	-1%	-3	-4	?	?
COc1cc(C)cc(C(=O)C=Cc2ccccc2)c1O	?	·	·	·	-28%[46.1 µM]	·
O=C(O)CCCC(=O)Nc1ccc(Sc2ccc([N+](=O)[O-])cc2)cc1	-24%	?	27	2	-10%	4%
COc1ccccc1C(=O)NNC(=O)c1cccc(F)c1	?	79%	88*	51*	?	120%
Clc1ccccc1CSc1nc2ccncc2[nH]1	2%	?	66	21*	·	·
S=c1[nH]c2ccccc2o1	·	3%	83*	13*	·	16%
Nn1c(SCc2cccc(F)c2)nnc1-c1cccnc1	-15%[14.2 µM]	82%	24	14	0%	56%
Cc1nc([N+](=O)[O-])cn1-c1ccc(N)cc1	1%	12µM*	-11	-8	22%	5%
COc1ccc(CCNC(=O)c2ccc(OC)c(OC)c2)cc1OC	13%[46.1 µM]	18%	-2	0	21%[46.1 µM]	6%
O=C(NCc1ccccc1F)c1ccc2c(c1)OCO2	15%	27%	55	24	19%	·
Cc1ccc(-n2c(CCc3ccccc3)nnc2SCC(=O)NCc2ccccc2)cc1C	?	10%	-17	3	-37%	·
Cn1nc(C(F)(F)F)cc1C(=O)Nc1ccc(Cl)cc1	-10%[46.1 µM]	?	8	5	?	?
CCN(CC)CCN(C(=O)CN1C(=O)c2ccccc2C1=O)c1nc2cc3c(cc2s1)OCO3	0%[46.1 µM]	35%	13	0	7%[46.1 µM]	8%
O=C(CCl)N1N=C(c2ccco2)CC1c1ccco1 (configuration not stated)	?	13µM*	-4	0	?	13µM*
